Drawing on PubChem BioAssay AID602281 (The Scripps Research Institute Molecular Screening Center, 2012), this text covers inhibition for 91 compounds.

Values joined by “and” are separate entries in the source; they are usually repeats but may differ in a detail not shown here. Identical values can stand only once. Hit rate of the full screen: of about 360,000 compounds, about 2,900 (0.81%) were called active.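 Rule for the calls: active = inhibition above the mean inhibition across every tested compound plus 3 SD (cut at about 22% in these data); inactive = the rest.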 Only a selection was taken, and actives are over-represented in it overall. The source holds several records for some structures; these can differ, active in one and inactive in another.

The target in the assay is Perilipin-5 (Homo sapiens) + 1-acylglycerol-3-phosphate O-acyltransferase ABHD5 (Homo sapiens) (UniProt Q00G26+Q8WTS1). The assay can be described thus: blockers of ABHD5 binding to perilipin-5 – cell lysate, split luciferase complementation, luminescence, primary screen (AID 602281).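 Note: 0% = DMSO only wells and the 100% control is not disclosed.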 The settings on record: Split G. princeps luciferase complementation, 4 h, at 4 µM, stronger effect = higher value.
Perilipin-5 (Homo sapiens) + 1-acylglycerol-3-phosphate O-acyltransferase ABHD5 (Homo sapiens), sequence (Q00G26 whole entry, looked up): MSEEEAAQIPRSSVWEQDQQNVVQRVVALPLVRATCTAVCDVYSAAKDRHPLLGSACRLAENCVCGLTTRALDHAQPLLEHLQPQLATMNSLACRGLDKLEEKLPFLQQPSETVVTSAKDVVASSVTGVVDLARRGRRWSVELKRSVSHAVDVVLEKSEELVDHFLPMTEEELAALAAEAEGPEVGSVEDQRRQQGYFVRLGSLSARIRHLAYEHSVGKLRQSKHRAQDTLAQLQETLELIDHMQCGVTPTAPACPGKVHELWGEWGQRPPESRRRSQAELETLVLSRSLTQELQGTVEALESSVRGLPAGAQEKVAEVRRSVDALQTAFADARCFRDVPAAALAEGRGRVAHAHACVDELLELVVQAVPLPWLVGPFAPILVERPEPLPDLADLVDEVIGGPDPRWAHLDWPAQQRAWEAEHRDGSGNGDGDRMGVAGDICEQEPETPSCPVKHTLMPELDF
Perilipin-5 (Homo sapiens) + 1-acylglycerol-3-phosphate O-acyltransferase ABHD5 (Homo sapiens), sequence (Q8WTS1 whole entry, looked up): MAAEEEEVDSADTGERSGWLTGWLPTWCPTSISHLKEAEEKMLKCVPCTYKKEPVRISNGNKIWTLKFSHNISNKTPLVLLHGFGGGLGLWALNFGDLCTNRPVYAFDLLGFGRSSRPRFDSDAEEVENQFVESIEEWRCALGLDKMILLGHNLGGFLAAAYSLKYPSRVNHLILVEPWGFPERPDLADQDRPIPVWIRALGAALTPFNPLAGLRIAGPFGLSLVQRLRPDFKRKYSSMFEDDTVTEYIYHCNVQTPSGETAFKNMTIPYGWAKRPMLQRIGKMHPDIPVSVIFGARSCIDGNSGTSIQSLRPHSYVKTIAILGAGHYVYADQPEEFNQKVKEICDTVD
Regarding `O=C(N[C@H]1C/C=C\C(c2cccc(F)c2)N(Cc2ccccc2)C(=O)C1)OCC1c2ccccc2-c2ccccc21` (stereo partly specified), the inhibition is -1.93% (inactive).

Consider `CCSc1nc(O)c(C(c2cccc(OC)c2)c2c(O)nc(SCC)[nH]c2=O)c(=O)[nH]1`, for which the inhibition was -4.24% (inactive).

Consider `O=C(COC(=O)c1ncc(Cl)c(Cl)c1Cl)NCc1cccs1`, for which the inhibition was 0.28% (inactive).

Consider `COc1cc(C)c(C)cc1S(=O)(=O)N1CCCc2ccccc21`, for which the inhibition was 3.45% (inactive).

On to `CC(C)CNC(=S)NNC(=O)c1nn(C)cc1Cl`, for which the inhibition was -4.74% (inactive).

As for `COc1ccc(-c2cnc3c(c2)C(=O)N([C@H](C)CO)C[C@@H](C)[C@H](CN(C)Cc2ccccc2)O3)cc1`, the inhibition is 4.36% (inactive).

Consider `COc1cc(SC)ccc1C(=O)Nc1nc(C)cs1`, for which the inhibition is -0.45% (inactive).

In the case of `O=C(NNc1ccccn1)c1ccc(Cl)nc1`, the inhibition is 74% (active).

On to `O=C(NC1=CC(=O)c2ccccc2C1=O)c1ccccc1`, for which the inhibition is 84.6% (active).

Turning to `NC[C@H](Cc1ccccc1)NCCc1cc(C(F)(F)F)cc(C(F)(F)F)c1`, the inhibition was 5.8% (inactive).

In the case of `O=C(O)CC(SCC(=O)Nc1ccc(Br)cc1)C(=O)O` (stereo unspecified), the inhibition was 0.5% (inactive).

As to `CC1CCN(C(=O)CCc2nnc3ccc(NCc4ccco4)nn23)CC1`, the inhibition is 7.83% (inactive).

On to `Cc1cc(-c2n[nH]c(=S)n2/N=C/C(Br)=C/c2ccccc2)n[nH]1`, for which the inhibition was 62.1% (active).

As for `Cc1cc(C)c(C#N)c(SCS(=O)c2ccc(C(C)(C)C)cc2)n1` (stereo unspecified), the inhibition was 5.68% (inactive).

For the compound `COc1ccccc1C(=O)c1ccccc1C(=O)c1ccccc1`, the inhibition is -6.91% (inactive).

For `COc1ccc2sc(-c3ccccc3OC)c(-c3ccc(OCCN4CCCC4)cc3)c2c1`, the inhibition is 25.4% (active).

In the case of `Cc1[nH]c2ccccc2c1C(=O)C(C)Sc1nnc(C2CC2)o1` (stereo unspecified), the inhibition was -5.93% (inactive).

`Cc1ccc2c(c1)N(CC(=O)N1CCCc3ccccc31)C(=O)C(C)O2` (stereo unspecified): the inhibition was 5.29% (inactive).

As for `O=C(CCl)Nc1ccc(Sc2ccc(NC(=O)CCl)cc2)cc1`, the inhibition was 28.2% (active).

In the case of `CC(=O)Nc1ccc(C(=O)/C=C/c2ccc[nH]2)cc1`, the inhibition is 11.6% (inactive).

For `O=C(C(Cc1ccccc1)n1cccc1)N1CCN(C2CCCCC2)CC1` (stereo unspecified), the inhibition is 5.03% (inactive).

In the case of `O=C(C1CCCO1)N1CCN(C(=O)C23CC4CC(CC(C4)C2)C3)CC1` (stereo unspecified), the inhibition was 0.93% (inactive).

As for `Cc1ccc(-c2nnc(C)c(N3CC(C)OC(C)C3)n2)cc1` (stereo unspecified), the inhibition was -1.84% (inactive).

Turning to `CCOC(=O)Cc1csc(NC(=O)CSc2nnc(-c3cccnc3)n2Cc2ccco2)n1`, the inhibition was 5.88% (inactive).

For `CC(=O)NC1CCN(CC(=O)Nc2nccs2)CC1`, the inhibition is 6.01% (inactive).

On to `COC(C[C@@H](O)[C@H](C)[C@H](O)COCc1ccccc1)OC`, for which the inhibition was -4.38% (inactive).

`CC(C)NC(=S)N1CCN(S(C)(=O)=O)CC1`: the inhibition is -5.54% (inactive).

Take `Cc1ccc(-n2c(SCC(=O)Nc3ncc(Cl)cc3Cl)nc3ccccc32)cc1`: the inhibition is -7.45% (inactive).

As to `CC(=O)Nc1ccc(C=CC(=O)c2ccc([N+](=O)[O-])cc2)cc1`, the inhibition is 27.1% (active).

Take `CCCCn1c(N)c(N(CCOC)C(=O)c2cccc(S(=O)(=O)N(C)c3ccccc3)c2)c(=O)[nH]c1=O`: the inhibition was -4.97% (inactive).

As to `c1cc(-c2ccc3[nH]ccc3c2)n2ccnc2c1`, the inhibition is 0.38% (inactive).

On to `O=C(/C=C/Sc1ncn[nH]1)c1ccc(Cl)cc1`, for which the inhibition was 57.9% (active).

On to `Cc1ccnc(NC(=O)CCC(=O)N(CC(=O)NCc2ccccc2)Cc2ccco2)c1`, for which the inhibition is 1.15% (inactive).

On to `C=CCC[C@H](CCCCC)OC(=O)/C=C/[C@H](O)[C@@H](O)C[C@@H](O)CC=C`, for which the inhibition is -7.52% (inactive).

For the compound `CC(C)OCCCNC(=O)CNC(=O)c1cccs1`, the inhibition is 3.5% (inactive).

With `Cc1nc(-c2ccccc2)sc1C(=O)/C=C/c1ccccc1`, the inhibition is 36% (active).

Take `CCCCCCNC(=O)O[C@H]1CN(C(=O)OC(C)C)N(C(=O)OC(C)C)[C@@H]2CN(S(=O)(=O)c3ccc(C)cc3)C[C@]12O`: the inhibition was -9.24% (inactive).

Regarding `Cn1c2c(c(=O)n(C)c1=O)C(c1cccc(F)c1)C(C#N)=C(N)O2` (stereo unspecified), the inhibition was 12.7% (inactive).

On to `CC(=O)N1CSCC1C(=O)O` (stereo unspecified), for which the inhibition was 3.52% (inactive).

For `CCc1ccc(-c2cc(C(=O)NN3CCN(C)CC3)c3ccccc3n2)cc1`, the inhibition is 11.1% (inactive).

As to `Fc1cccc(Cc2c(-c3cccc(Cl)c3)nc3ccc(Br)cn23)c1`, the inhibition is -8.3% (inactive).

With `CN(CCO)S(=O)(=O)c1ccc2c(c1)C(=O)c1cc(S(=O)(=O)N(C)CCO)ccc1-2`, the inhibition is -0.45% (inactive).

Regarding `Cc1cccc(NC(=O)c2ccc3nsnc3c2)c1C`, the inhibition is 122% (active).

In the case of `Cc1c(NC(=O)c2cc(-c3ccc(Cl)s3)nc3ccccc23)c(=O)n(-c2ccccc2)n1C`, the inhibition was 0.07% (inactive).

Regarding `O=C(CCc1nnc2ccc(NCc3ccco3)nn12)Nc1cc(F)ccc1F`, the inhibition is 22.5% (active).

As for `CCOCN(C(=O)Cn1c(C(C)O)nc2ccccc21)c1c(C)cccc1CC` (stereo unspecified), the inhibition is -2.38% (inactive).

For the compound `O=C(NCC(=O)N(Cc1cccs1)C(C(=O)NC1CCCCC1)c1ccco1)c1cccs1` (stereo unspecified), the inhibition is -12.1% (inactive).

As to `COc1ccc(C(CNC(=O)COc2ccc([N+](=O)[O-])cc2)N2CCCCC2)cc1` (stereo unspecified), the inhibition is -7.05% (inactive).

As for `Cc1c(CCOC(=O)CC23CC4CC(CC(C)(C4)C2)C3)sc[n+]1Cc1ccc([N+](=O)[O-])cc1`, the inhibition is 19% (inactive) and 24.3% (active).

For `CC1=C(C(=O)N2CCOCC2)CC(CC(=O)NCc2ccco2)C(=O)N1Cc1ccc(F)cc1` (stereo unspecified), the inhibition was 5.09% (inactive).

`COc1ccc(C2=NO[C@@H]3C(=O)N(Cc4ccccc4)C(=O)[C@H]23)cc1OC`: the inhibition was 3.37% (inactive).

`O=C(NCCOCc1ccc(Cl)cc1)c1ncn[nH]1`: the inhibition is 24.2% (active).

For the compound `CCCCc1cc2c(s1)CCCC/C2=N/O`, the inhibition was -9.56% (inactive).

As for `COc1ccc(C(=O)/C=C/Nc2ccccn2)cc1`, the inhibition is 0.9% (inactive).

As to `Clc1cccc(Cc2c(-c3cccc(Cl)c3)nc3ccc(Cl)cn23)c1`, the inhibition is -8.19% (inactive).

As for `Cc1c(C)c2c(OCC(=O)N[C@@H](C(=O)O)c3ccccc3)cc3c(c2oc1=O)CCC(C)(C)O3`, the inhibition is 9.96% (inactive).

Regarding `CN(Cc1ccccc1)S(=O)(=O)c1nnc(NC(=O)c2ccccc2F)s1`, the inhibition is -11.4% (inactive).

As to `OC(c1ccccc1)(c1ccccc1)C1CCN(CCCOc2ccccc2)CC1`, the inhibition is 4.12% (inactive).

Regarding `Cc1ccnc(NC(=O)c2ccc(Cl)c([N+](=O)[O-])c2)c1`, the inhibition is 5.06% (inactive).

For the compound `CC(=O)N[C@H]1[C@H]([C@H](O)[C@H](O)CO)OC(C(=O)O)=C[C@@H]1O`, the inhibition is 1.93% (inactive).

As to `O=C(Nc1ccccc1N1CCCC1)c1ccc(F)c(S(=O)(=O)N2CCOCC2)c1`, the inhibition was -7.04% (inactive).

As for `CN1c2ccc(C=O)c3c(C=O)ccc(c23)N(C)C1(C)C`, the inhibition is 7.33% (inactive).

For the compound `Cc1cc(C)c(S(=O)(=O)N2CCOCC2)cc1C`, the inhibition was 2.37% (inactive).

Regarding `COc1ccc(C(=O)CCC(=O)Nc2cccnc2)c(OC)c1`, the inhibition was -5.28% (inactive).

Take `Cc1cc(C)nc(NC(=O)/C=C/c2ccc(Cl)cc2)n1`: the inhibition was 0.69% (inactive).

Consider `Cc1csc(NC(=O)NC2(C(F)(F)F)Oc3ccccc3O2)n1`, for which the inhibition was 49.8% (active).

Take `CCCCCNC(=O)C1C(=O)Nc2ccccc2C(=O)N1C(C)(C)C` (stereo unspecified): the inhibition was 4.37% (inactive).

For `COCCN1CCn2c(nc3cc(NS(C)(=O)=O)ccc32)C1`, the inhibition was 3.04% (inactive).

Consider `O=C1OCCOC2CCCc3oc(-c4ccccc4)c1c32` (stereo unspecified), for which the inhibition is -3.07% (inactive).

For `C[C@H](NC(=O)C1CC(=O)N(c2ccc3c(c2)OCO3)C1)C(=O)NCc1ccco1` (stereo partly specified), the inhibition was 10.8% (inactive).

Regarding `COCCN(CCOC)c1nc(N)c2c(N)nc3c(c2c1C#N)CC(=O)N3Cc1ccc(Cl)cc1`, the inhibition is 32.7% (active).

Take `CCc1ccc(N(CC(=O)NCc2cccnc2)S(=O)(=O)c2ccccc2)cc1`: the inhibition is 8.86% (inactive).

Turning to `COc1ccc(-c2cc(C(F)(F)F)nc(S(C)(=O)=O)n2)cc1OC`, the inhibition is 26.6% (active).

For the compound `O=C1C=C(c2ccc(Cl)cc2)C(=O)N1Nc1ccccc1`, the inhibition is 66.8% (active).

Turning to `c1ccc(-n2cccc2)c(N2CCCCC2)c1`, the inhibition was -0.7% (inactive).

For `CCN(CC(=O)Nc1c(F)cccc1F)C(=O)c1ccc(S(=O)(=O)N2CCCCC2)cc1`, the inhibition was 0.66% (inactive).

On to `CC1CC(C)CN(CC(=O)Nc2ccc(S(N)(=O)=O)cc2)C1` (stereo unspecified), for which the inhibition was -3.77% (inactive).

Consider `Cc1ccc(S(=O)(=O)N(C)C)cc1NC(=O)c1ccccc1Br`, for which the inhibition was -0.6% (inactive).

As to `COc1ccc(C(=O)/C=C/c2cccnc2)c(OC)c1`, the inhibition is 22.4% (active).

With `CCCOC1CCCN(C(=O)c2cc(COc3cncc(Cl)c3)on2)C1` (stereo unspecified), the inhibition was 1.32% (inactive).

On to `Cc1nnnn1/C(=C\c1ccccc1)C(=O)OCC(=O)N1CC2(C)CC1CC(C)(C)C2` (stereo unspecified), for which the inhibition is 38.6% (active).

Turning to `Cc1cccc(-c2ncc(CN3CCC(CO)(CCCc4ccccc4)CC3)cn2)c1`, the inhibition was 12.2% (inactive).

With `CCN1CCN(C(=O)Cn2nc(C)n3c(cc4c(OC)cccc43)c2=O)CC1`, the inhibition is 0.48% (inactive).

Turning to `COc1cccc(-c2sc3ccc(OC)cc3c2-c2ccc(OCCN3CCCCC3)cc2)c1`, the inhibition was 14.8% (inactive).

Take `COc1ccc(/C=C/C(=O)NC(=S)N2CCCC(C(N)=O)C2)cc1` (stereo unspecified): the inhibition was -2.44% (inactive).

On to `O=S(=O)(NC1CC1)c1ccc(F)c(F)c1`, for which the inhibition is 7.64% (inactive).

With `COCCCNC(NC(=O)c1ccc(C)cc1)C(Cl)(Cl)Cl` (stereo unspecified), the inhibition is -2.85% (inactive).

On to `C/C(=N/N1CCN(Cc2cccc3ccccc23)CC1)c1cccnc1`, for which the inhibition is -14.4% (inactive).

For `CN(CC(=O)Nc1ccc(F)cc1)CC(=O)Nc1ccc(Cl)c(S(=O)(=O)N2CCOCC2)c1`, the inhibition is 5.71% (inactive).

Turning to `Cc1cc2c(cc1S(=O)(=O)NCc1ccc(Cl)cc1)OCC(=O)N2`, the inhibition is 5.73% (inactive).

As to `C#CCOCCOCCOCCNc1nc(N2CCN(C(=O)CCCCCCCCCCNC(=O)Cn3cc(CCCCCN)nn3)CC2)nc(N2CCN(C(=O)CCCCCCCCCCNC(=O)[C@H](CO)n3cc(CCCSC)nn3)CC2)n1`, the inhibition is 44% (active).

For orientation: inhibition means the change of the read-out against control, counted positive when it falls.
